Results filed as inconclusive are left out. Calls of active or inactive are those of the source. How the source made its calls: active means hit-call score of the fitted dose curve at least 0.9, where 1 is the maximum; inconclusive means response in the unintended direction; inactive means score below 0.9.

The assay in a line: CCTE_Mundy_HCI_hNP1_CellTiter: CCTE's Cell Titer-Glo 2 Assay in human neuroprogenitor cells for Viability, Mundy Lab (AID 2284241). The protocol: CCTE_Mundy_HCI_hNP1_CellTiter is a multiplexed, cell-based-readout assay that uses neural stem cells derived from a neuroepithelial cell lineage of WA09 embryonic cells with measurements taken at […] after chemical dosing in a microplate: 96-well plate.CCTE_Mundy_HCI_hNP1_CellTiter is one component of the CCTE_Mundy_HCI_hNP1_CellTiter assay. It measures cell viability related to ATP content using Luminescent Reporter.Data from the assay component CCTE_Mundy_HCI_hNP1_CellTiter was analyzed at the endpoint CCTE_Mundy_HCI_hNP1_CellTiter in the positive analysis fitting direction relative to DMSO as the negative control and baseline of activity. Using a type of viability reporter, loss -of-signal activity can be used to understand viability effects.
Human neural progenitor cells (hNP1) were obtained as cryopreserved cells from ArunA Biomedical, Athens Georgia. Cells are plated on pre-coated poly-L-ornithine/laminin clear bottom and opaque 96 well plates (day 0). Plates are placed in a 37 °C, 5% CO2 incubator for 40 to 44 hours at which time plates are removed from the incubator and 10 uL of a freshly made chemical solution is added to each well. Cell viability was based on number of cells per field or determined in sister plates using the CellTiter-Glo luminescent assay (Promega) which measures the amount of ATP present in each well. Twenty-four hours after chemical treatment, 50ul of CellTiter-Glo assay buffer was added to each well and the plate incubated for 30min at room temperature. Luminescence was then recorded in each well using a FLUOstar Optima plate reader (BMG LABTECH, Cary, NC).
In general terms: Cellular ATP, detected with luciferase, serves as a proxy for viable cell number.
With `C=CC(=O)OCC(F)(F)C(F)(F)C(F)(F)COC(=O)C=C`, the outcome was inactive.
Consider `O=C(F)C1(F)C(F)(F)C(F)(F)C(F)(F)C(F)(F)C1(F)F`, for which the outcome was inactive.
Turning to `O=C(O)CCC(F)(F)C(F)(F)C(F)(F)F`, the compound was called inactive.
`O=C(O)CCC(F)(F)C(F)(F)C(F)(F)C(F)(F)C(F)(F)C(F)(F)C(F)(F)F`: the result was inactive.
On to `NC(O)(C(F)(F)F)C(F)(F)F`, for which the outcome was inactive.
The same measure for `CCN(CCO)S(=O)(=O)C(F)(F)C(F)(F)C(F)(F)C(F)(F)C(F)(F)C(F)(F)C(F)(F)C(F)(F)F`: “inactive”.
As for `NC(=O)C(F)(F)C(F)(F)C(F)(F)C(F)(F)C(F)(F)C(F)(F)C(F)(F)F`, the outcome was inactive.
In the case of `OCCCC(F)(F)C(F)(F)C(F)(F)C(F)(F)C(F)(F)C(F)(F)C(F)(F)C(F)(F)F`, the call was inactive.
The same measure for `O=C(O)C(F)(F)C(F)(F)C(F)(F)OC(F)(F)F`: “inactive”; for `OCCCCC(F)(F)C(F)(F)C(F)(F)C(F)(F)F`: “inactive”.
As to `O=C(O)C(F)(F)C(F)(F)C(F)(F)OC(F)(C(F)(F)F)C(F)(F)F`, the compound was called inactive.
